From PubChem
Sampled rows, rich in hits. Any-hit rate of the full collection: about 4%.
KKLEB cytotox – reduces viability of KKLEB cystic fibrosis airway cells; KKLEB CF airway cells viability, ATPlite luminescence, overnight; hits give low values; cells stimulated with P. aeruginosa culture filtrate; activity change (cytotoxicity), % at 5 µM; 360,000 tested, 0.36% active;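 active = corrected activity change at or below -50% at 5 µM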
CF NFkB inh – inhibitors of cystic fibrosis induced NF-kB | KKLEB NF-kB-GFP reporter, PAF-induced, GFP fluorescence overnight | inhibition, % at 5 µM | 360,000 tested, 0.86% active | AID 588850;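 active = at least 50% inhibition at 5 µM, scaled per plate between neutral and stimulator controls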;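 note: PAF is a Pseudomonas aeruginosa culture filtrate used as stimulus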
Peg3 prom inh – inhibitors of Peg3 promoter; HeLa PEG-Prom luciferase reporter, luminescence, overnight; inhibition, % at 20 µM; 360,000 tested, 1.7% active; AID 588405;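 active = inhibition of at least 50% at 20 µM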
HIF-2a block – HIF-2a inhibition; 786-0 RCC cells HIF-2a reporter, luciferase luminescence, overnight; inhibition, % at 18.8 µM; 360,000 tested, 0.72% active;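 active = inhibition of the luminescence signal of 40% or more relative to plate controls, in a single-dose primary screen at 18.75 µM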
TROY NFkB inh – inhibitors of TROY-dependent NF-kB signaling | inhibition, % at 10 µM | Q293 LMP1-TROYcd NF-kB luciferase reporter, 4 h | 360,000 tested, 0.98% active | AID 1347056;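 active = compounds whose plate-normalised and pattern-corrected inhibition of the luciferase reporter signal at the single screening dose is 50% or more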
TWEAK-Fn14 inh – TWEAK-Fn14 signaling inhibition. TWEAK-stimulated Fn14 reporter cells, luciferase luminescence, 8 h. inhibition, % at 10 µM. 360,000 tested, 2% active. AID 1159606; in the data active = inhibition above about 50%
CF NFkB conf – confirmation of cystic fibrosis induced NF-kB inhibitors. 1,300 tested, 64% active. AID 602472. shares compounds with CF NFkB inh. inhibition, % at 5 µM. KKLEB CF airway cells, PAF-induced NF-kB-GFP fluorescence, overnight; in the data active = inhibition above about 40%;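 note: stimulus PAF is a Pseudomonas aeruginosa filtrate and not platelet activating factor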
Numbers stand for hits; 0 = inactive; - = not tested or not shown.

SMILES	KKLEB cytotox	CF NFkB inh	Peg3 prom inh	HIF-2a block	TROY NFkB inh	TWEAK-Fn14 inh	CF NFkB conf
CCCCN(C)C(=O)c1ccc(Nc2nc(C(N)Cc3ccccc3)cs2)nc1 (stereo not drawn)	0	0	0	0	0	0	-
CC1(/[N+]([O-])=C/c2ccc(Cl)cc2Cl)CCCCC1=O (stereo not drawn)	0	0	0	0	0	0	-
COc1ccccc1C(=O)Nc1ccccc1SC(=O)c1ccccc1OC	0	51	0	0	50	0	0
CCCC(=O)O[C@]1(C(=O)CCl)[C@@H](C)C[C@H]2[C@@H]3CCC4=CC(=O)C=C[C@]4(C)[C@@]3(F)C(=O)C[C@@]21C	0	90.6	0	0	0	0	0
CCOc1cc(/C=C(\C#N)C(=O)Nc2cccc(C(=O)O)c2)ccc1OCc1ccccc1Cl	0	0	0	0	0	0	-
COc1ccc(C(=O)Nc2cccc(NC(=O)c3ccc(OC)c(OC)c3)n2)cc1OC	0	83.9	0	0	0	0	62.1
CC(C)C(NC(=O)C1CCCCC1)C(=O)Nc1ccncc1 (stereo not drawn)	0	0	0	0	0	0	-
COc1cc2sc3ccc(C#Cc4ccc(N)cc4)cc3c(=O)c2cc1OC	0	0	0	0	0	0	-
FC(F)(F)c1ccc(CN2C[C@@H]3C(c4ccc(Cl)nc4)C4(c5ccccc5)CC3(C4)[C@H]2c2ccccc2)cc1 (stereo partly drawn)	0	0	0	0	0	0	-
Oc1ccc(C[C@H]2CNC(=S)N2CC2CCCN2C[C@H](Cc2ccccc2)N2C[C@H](Cc3ccc(O)cc3)N(CC3CCCCCC3)C2=S)cc1 (stereo partly drawn)	0	58	0	0	0	0	42
Cc1nc(Cl)sc1C(=O)O	0	0	0	0	0	0	-
CCCCOC(=O)/C=C\C(=O)NC(N)=O	0	56.8	0	0	0	0	0
COCOc1ccc(/C=C/C(=O)c2c(O)cc(OCOC)cc2OCOC)cc1	0	52	0	0	0	0	0
CC(C)=CCSc1nnc([C@@H](NC(=O)OC(C)(C)C)C(C)C)o1	0	0	0	0	0	0	-
COc1ccc(N2CC(C(=O)Nc3ccc(S(=O)(=O)N4CCOCC4)cc3)CC2=O)cc1 (stereo not drawn)	0	0	0	0	0	0	-
C=C(C(=O)c1ccccc1)C(C)C(=C)C(=O)c1ccccc1	0	57	104	91	0	94	0
CCOC(=O)c1c(NC(=O)Cc2cccs2)sc(C(=O)NC2CCCCC2)c1C	0	51	0	0	0	0	0
O=C(Nc1ccc(Cl)cc1Cl)c1csc(-c2cccnc2)n1	0	0	0	0	0	0	-
O=C(/C=C/c1cccc([N+](=O)[O-])c1)NC(=S)Nc1ccc(CN2CCOCC2)cc1	0	67	0	0	0	63	55
Cc1ccc(CNc2ncnc(N)c2[N+](=O)[O-])cc1	0	63.0	0	0	0	0	65.5
CC1Cc2ccccc2N1c1ncnc2nc[nH]c12 (stereo not drawn)	0	65	0	0	0	60	87
CC(=O)Nc1ccc(S(=O)(=O)N2c3ccccc3C(C)=CC2(C)C)cc1	0	54	0	0	0	0	65
O=C(Nc1cccc2[nH]ncc12)c1ccc(F)cc1	0	79.0	0	0	0	58.9	93.0
Cc1ccc(C(C[N+](=O)[O-])n2nc(C)cc2C)cc1 (stereo not drawn)	0	0	0	0	0	0	-
O=[N+]([O-])c1cccc(/C=N/Nc2cc(N3CCOCC3)ncn2)c1	0	53	62	0	0	0	72
C=CCSc1nc2ccccc2n1C(=O)/C=C/c1ccc(OC)c(OC)c1	0	92	104	0	0	98	103
Cn1c(C(=O)O)c(CC(=O)Nc2ccc(F)cc2F)c2ccccc21	0	0	0	0	0	0	-
